Assay outcomes: PubChem BioAssay, National Center for Advancing Translational Sciences (NCATS)
Sampled rows, rich in hits. Any-hit rate of the full collection: about 11%.
IMPase cell inh = membrane-permeable compound that blocks inositol monophosphatase; P97697; CHO-M1 cells, IP1 accumulation, HTRF TR-FRET ratio; inhibition (IP1 accumulation), % at 46.1 µM; 120,000 tested, under 10 active; AID 901; active = well fitted curve in the direction sought with a large enough effect in the signal ratio, not every such curve was filed as active; inconclusive = small, poorly fitted or top-dose-only effect, or a change in a side signal; inactive = no such curve, though single readings can be large or run the other way; the % refers to the signal ratio;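 also: cells stimulated with carbachol in lithium chloride buffer; plate controls were DMSO basal wells for no effect and reference inhibitor wells for full effect; higher means more IMPase inhibition seen as more IP1 and lower FRET ratio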
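CHO-M1, 2000 cells/well, cultured 16–30 h; cpd up to 46 uM; carbachol (50 uM solution, stimulation buffer w/ 50 mM LiCl, pH 7.4), 30 min 37C; IP-One TR-FRET, 10 min RT; Ex 320/Em 665, 620; Hill-fit AC50.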
HPGD inh = blocks human HPGD enzyme activity | Potency, µM, inactives show top-dose activity change, negative = inhibition, most hits filed as inhibitors | P15428 | purified HPGD, NADH fluorescence kinetic, PGE2 substrate | 150,000 compounds, 4.3% hits; also: potency is read from the fitted curve at half-maximal effect
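20 nM HPGD preincubated 15 min at room temperature with compound in 50 mM Tris-HCl pH 8, 0.01% Tween 20. Started with 1 mM NAD+ and 30 uM prostaglandin E2; NADH fluorescence (360/450 nm) read 5 times over 30-s intervals, last minus first.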
IMPase Li inh = membrane-permeable IMPase blocker, potentiated with lithium. CHO-M1 cells, IP1 TR-FRET (IP-One), carbachol + lithium. Potency, µM (doses to about 59.4 µM), for the others: top-dose activity, negative = IMPase inhibition, actives largely listed as inhibitors. 210,000 compounds, 0.35% hits. AID 1457; active = well fitted curve in the direction sought with a large enough effect; inconclusive = small, poorly fitted or top-dose-only effect, or another doubt; inactive = no such curve, though single readings can be large; an effect the other way counts as inactive or inconclusive;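 also: IP1 builds up when IMPase is blocked and the TR-FRET signal falls; potency is read from the fitted curve at half-maximal effect; plate controls were basal vehicle for no effect and high inhibitor control for full effect; nearly all actives have a fitted effect of over 50% in size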
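CHO cells stably expressing M1 receptor (2000/well, cultured 16–30 h) treated 30 min at 37C with compound plus low lithium. Cytosolic IP1 by TR-FRET (665/620 ratio and 620 channel) after 10 min lysis; AC50 by Hill fit.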
ALOX12 inhib = inhibitors of human 12-lipoxygenase (ALOX12). Potency, µM (top dose mostly 57.1 µM), without a hit: at the top dose activity change, negative = inhibition, usual class: inhibitors. 150,000 compounds, 0.12% hits. purified 12-hLO, xylenol orange hydroperoxide absorbance. P18054; active = well fitted curve in the direction sought with a large enough effect; inconclusive = small, poorly fitted or top-dose-only effect, or another doubt; inactive = no such curve, though single readings can be large; an effect the other way counts as inactive or inconclusive; also: potency is read from the fitted curve at half-maximal effect; nearly all actives have a fitted effect of over 55% in size
Target sequence (P18054 whole entry, looked up): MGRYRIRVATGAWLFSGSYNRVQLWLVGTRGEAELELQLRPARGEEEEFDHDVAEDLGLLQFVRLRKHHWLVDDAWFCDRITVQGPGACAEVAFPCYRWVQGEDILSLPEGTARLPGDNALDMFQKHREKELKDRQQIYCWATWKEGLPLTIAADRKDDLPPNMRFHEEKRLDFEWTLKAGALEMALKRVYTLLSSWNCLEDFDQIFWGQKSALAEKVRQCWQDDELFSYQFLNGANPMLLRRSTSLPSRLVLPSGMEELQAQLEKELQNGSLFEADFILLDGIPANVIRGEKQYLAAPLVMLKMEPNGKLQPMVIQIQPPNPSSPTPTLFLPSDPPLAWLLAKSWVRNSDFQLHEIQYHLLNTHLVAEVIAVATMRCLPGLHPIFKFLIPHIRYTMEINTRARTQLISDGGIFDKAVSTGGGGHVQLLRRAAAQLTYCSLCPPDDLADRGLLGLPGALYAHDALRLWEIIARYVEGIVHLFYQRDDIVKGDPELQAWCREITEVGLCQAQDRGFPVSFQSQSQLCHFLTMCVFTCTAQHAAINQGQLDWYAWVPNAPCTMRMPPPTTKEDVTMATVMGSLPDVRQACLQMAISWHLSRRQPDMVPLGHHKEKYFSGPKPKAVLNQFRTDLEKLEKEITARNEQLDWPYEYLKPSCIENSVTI
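Purified human 12hLO (150 nM), preincubated 15 min with compound, then 40 uM arachidonic acid for 30 min, room temperature, Hepes pH 7.0 with 0.01% Triton X-100. Hydroperoxide detected by ferrous iron/xylenol orange; 573/405 nm absorbance ratio gives reaction progress.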
ALDH1A1 block = ALDH1A1 (human) enzyme inhibition; P00352; Purified ALDH1A1, NADH fluorescence, propionaldehyde substrate; Potency, µM (series often up to 75.3 µM), inactives show at the highest dose activity, negative = inhibition, actives largely listed as inhibitors; 220,000 compounds, 7.3% hits; AID 1030;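 also: potency is read from the fitted curve at half-maximal effect; plate controls were no enzyme wells and a reference inhibitor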
PNC assembly inh = inhibitors of perinucleolar compartment assembly; activity change (PNC), negative = inhibition, % at 10 µM; PC3M PTB-GFP, PNC prevalence imaging, 16 h; hits give low values; 140,000 compounds, 3.1% hits; AID 2417;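 active = readout at or below -70, meaning at least 70% loss of cells showing the perinucleolar compartment, a nuclear body marking cancer cells; inconclusive = readout between -30 and a set limit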;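 also: plate controls were DMSO wells for no effect and camptothecin positive control wells for full effect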
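Read-out is percentage of cells bearing a perinucleolar compartment, from automated 20x imaging of fixed, Hoechst-stained PC3M PTB-GFP cells. Cells were seeded 4 h, then exposed 16 h to compound (23 nl of library stock) in duplicate plates.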
* = called active by the depositor; ? = inconclusive; / = not tested or not shown; ! = repeats disagree; [ ] = dose if it differs, or a comment. Unless noted, calls follow the shape of the dose curve; as a rule, active = well fitted inhibition curve with a large enough effect (not every such curve was filed as active); inconclusive = small, poorly fitted or top-dose-only effect, or another doubt; inactive = no such curve, though single readings can be large or run the other way. Unless noted, % is scaled to controls: 0 for no effect and ±100 for the full control effect.

SMILES	IMPase cell inh	HPGD inh	IMPase Li inh	ALOX12 inhib	ALDH1A1 block	PNC assembly inh
O=c1cc(-c2ccccc2F)oc2ccccc12	-1	13µM*	4%	0%	-2%	4
Cc1cc(C)c2oc(-c3cccc(NC(=O)c4ccc(-c5cccc([N+](=O)[O-])c5)o4)c3)nc2c1	-3	/	/	/	/	/
CC(C)CN1CCC2(CC1)CCN(C(=O)c1cnccn1)CC2	/	-4%	-9%	1%	6%	/
CCCN(CCC)C(=O)CC(c1ccc(F)cc1)c1ccco1 (configuration not stated)	8	1%	12%[38.3 µM]	-5%	?	24
Cc1ccc(-c2nn(C)c(=O)c3ccccc23)cc1S(=O)(=O)N1CCCC1	10	?	20%[38.3 µM]	-8%	-11%	-28
COc1ccccc1C(=O)Nc1ccc2oc(-c3cccc4c(Br)cccc34)nc2c1	-11	/	/	/	/	/
CN(C)c1ccc(NC(=O)CSCc2nc3c(nnn3Cc3ccc(F)cc3)c(=O)[nH]2)cc1	7	22µM*	85%[38.3 µM]	-16%	10µM*	-15
COc1ccccc1NC(=O)CSC1CC(=O)N(c2ccc3c(c2)OCO3)C1=O (configuration not stated)	-5	-19%	19%[38.3 µM]	-6%	0.56µM*	8
Cc1ccccc1NC(=O)/C=C/c1cccs1	/	/	-2%	/	-7%	/
COC(=O)c1sccc1NC(=S)N(C)C1CCCCC1	/	/	7%	/	0.35µM*	/
CCc1ccc(NC(=S)NC2CCN(Cc3ccccc3)CC2)cc1	/	-20%	11%	-3%	20µM*	91
CC(C)c1nc2ccccc2c2nnc(SCC(=O)NCc3ccco3)n12	-4	-26%	22%[38.3 µM]	1%	1%	50
O=C(O)[C@H]1CN(C/C=C/P(=O)(O)O)CCN1	/	-5%	-11%	-3%	-2%	/
O=C(NNc1nc2cc3c(cc2s1)OCO3)c1ccc(F)cc1	/	25µM*	7%	-11%	?	-119*
CCOC(=O)c1sc(NC(=O)c2nc3nc(C)cc(C(F)F)n3n2)c(C(=O)OC(C)C)c1C	-5	/	/	/	/	/
CCC(C)NC(=O)CCNS(=O)(=O)c1ccc(Br)cc1 (configuration not stated)	-2	0%	20%[38.3 µM]	2%	1%	-90*
O=C(CSc1ccc(Cl)cc1)N1CCN(c2ccc([N+](=O)[O-])cc2Cl)CC1	-9	-6%	13%[38.3 µM]	-16%	20µM*	12
Cc1cc(/C=C2\SC(=Nc3ccccc3)NC2=O)c(C)n1-c1ccc(S(N)(=O)=O)cc1	11	-18%	28%[38.3 µM]	-17%	28µM*	-30
c1ccc2c(c1)CCN(Cc1nnnn1Cc1ccc3c(c1)OCO3)C2	?	-5%	8%	-7%	?	?
COc1cccc(Nc2ncc3nc(C)c(=O)n(C[C@H]4CCCO4)c3n2)c1	/	/	10%	/	12%	/
COC(=O)[C@H]1CC2(CC=C(C)C)C(=O)[C@@](CC=C(C)C)(C(=O)C(C(=O)c3ccccc3)=C2OC)C1(C)C (tested in a mixture with another compound)	/	-4%	4%	3%	?	/
CCN(CC)S(=O)(=O)c1ccc(C(=O)N2CCc3ccccc32)cc1	/	/	14%	/	5µM*	/
CCCCCC(=O)Nc1sc(C)c(C)c1C#N	/	25µM*	0%	-10%	10µM*	?
O=C(c1ccccc1)N1CCN(C(=O)C23CC4CC(CC(C4)C2)C3)CC1	-9	-9%	-8%[38.3 µM]	-5%	25µM*	-127*
COc1cccc(C2CC(c3ccccc3)Nc3ncnn32)c1 (configuration not stated)	1	-17%	38%[38.3 µM]	-7%	7.1µM*	?
SMILES	IMPase cell inh	HPGD inh	IMPase Li inh	ALOX12 inhib	ALDH1A1 block	PNC assembly inh
O=C(OCC(O)CO)c1ccccc1Nc1ccnc2cc(Cl)ccc12 (configuration not stated)	/	?	7%	-3%	?	/
Cc1ccccc1CNS(=O)(=O)c1ccc2c(c1)OCCO2	11	25µM*	4%	1%	-11%	-119*
O=C(O)c1cc(-c2ccc(/C=N/Nc3ccc(Cl)cc3)o2)ccc1Cl	-8	?	-9%[38.3 µM]	?	?	74
COc1cccc(-c2noc(-c3ccc(Cl)nc3)n2)c1	/	/	5%	/	5%	/
CC(C)c1cc(/C=C(\C#N)C(=O)NCCCc2ccccc2)cc(C(C)C)c1O	/	/	-12%	/	-9%	/
COc1ccc(/C=C(/C(=O)c2ccc(Cl)cc2Cl)n2cncn2)cc1	3	-11%	6%[38.3 µM]	-23%	8.9µM*	8
O=C(NCc1ccccc1)C(=O)NCC1OCCN1S(=O)(=O)c1cccs1 (configuration not stated)	/	-2%	8%	3%	?	?
O=C(c1ccc(CN2CCc3ccccc3C2)cc1)N1CCc2ccccc2C1	-2	3.2µM*	13%[38.3 µM]	2%	-12%	16
COc1ccc(O[C@H]2C=C[C@@H](c3ccccc3)O[C@H]2COC(=O)CC/C(C)=N\O[C@@H](C)CN2CCCCc3nc(C)c(C)cc32)cc1	/	/	/	/	3%[13.5 µM]	/
COc1ncc2nc(C)c(=O)n(C)c2n1	/	-17%	0%	1%	-11%	/
Cc1noc(C)c1-c1ccc2ncnc(N(C)C)c2c1	/	/	13%	/	-9%	/
CCNc1ncc2nc(CCc3ccccc3)c(=O)n(Cc3cccc(OC)c3)c2n1	/	/	6%	/	?	/
CCN(CC)c1ccc(/C=N/NS(=O)(=O)c2cccc([N+](=O)[O-])c2)cc1	1	-24%	3%	-4%	3.5µM*	-14
O=C(NCc1ccccc1)c1ccc2nc(-c3ccco3)c(-c3ccco3)nc2c1	15	?	14%[38.3 µM]	-5%	?	?
COc1ccc2nc(SCC(C)=O)c(C#N)cc2c1	/	-20%	14%	6%	3%	?
O=C(NC(=S)NC1CCCCCCCCCCC1)c1cccnc1	7	-9%	-17%[38.3 µM]	7%	?	?
C=CCOc1ccc(C(=O)N(Cc2ccc(N(C)C)cc2)C2CCS(=O)(=O)C2)cc1 (configuration not stated)	-6	-15%	11%[38.3 µM]	1%	10µM*	33
CC(C)c1ccc(/C=N/NC(=O)C(=O)NCCCN2CCOCC2)cc1	/	-8%	4%	-1%	14µM*	34
COc1ccc(OCC(=O)NC(=S)N2CCCc3ccccc32)cc1	4	-16%	9%[38.3 µM]	6%	8.9µM*	?
CCOC(=O)NC(=O)/C(C#N)=C/c1ccc(N(C)C)cc1	/	/	/	/	13µM*	/
